# Sampled rows, rich in hits. Any-hit rate of the full collection: about 5.5%.
# Six1-Eya2 blk: Six1/Eya2 interaction inhibition; Q15475+O00167; AlphaScreen GST-Six1/His-Eya2 binding, biochemical; active compounds read low; activity change, % (no concentration beside the values); 360,000 tested, 0.56% active; AID 651725; in the data active means activity change below about -65%; inconclusive means mostly about -30% to -63%; further: on the % scale 0 is the no-effect control and ±100 the full control effect
#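 GST-Six1 + His-Eya2 (5X stock: 250/500 nM); Tris pH 8.0, 300 mM NaCl, 0.05% BSA, 0.02% Tween 20; GSH donor/Ni acceptor beads; 1 h 37 °C dark; AlphaScreen readout.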
# CBFb-RUNX1 inh: CBF-beta/RUNX1 interaction disruption. Potency, µM (highest dose often 59.8 µM), without a hit: at the highest dose activity, negative = inhibition, most hits filed as inhibitors. AlphaScreen CBFb-His/RUNX1-biotin binding, biochemical. 230,000 tested, under 10 active. Q01196+Q13951; further: % of control where 0% means no effect
# Target sequence (Q01196 whole entry, looked up): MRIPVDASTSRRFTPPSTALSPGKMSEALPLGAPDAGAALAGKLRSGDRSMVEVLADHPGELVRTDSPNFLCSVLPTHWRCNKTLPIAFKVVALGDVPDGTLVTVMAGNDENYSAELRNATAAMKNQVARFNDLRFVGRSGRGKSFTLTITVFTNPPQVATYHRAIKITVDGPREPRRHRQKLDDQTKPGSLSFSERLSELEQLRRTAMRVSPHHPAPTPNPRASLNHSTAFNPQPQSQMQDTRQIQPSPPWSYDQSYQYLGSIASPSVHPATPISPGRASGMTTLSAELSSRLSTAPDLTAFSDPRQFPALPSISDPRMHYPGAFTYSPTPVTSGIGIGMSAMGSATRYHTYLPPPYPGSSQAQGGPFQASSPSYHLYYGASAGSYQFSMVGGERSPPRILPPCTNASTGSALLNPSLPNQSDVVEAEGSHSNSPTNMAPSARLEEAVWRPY
# Target sequence (Q13951 whole entry, looked up): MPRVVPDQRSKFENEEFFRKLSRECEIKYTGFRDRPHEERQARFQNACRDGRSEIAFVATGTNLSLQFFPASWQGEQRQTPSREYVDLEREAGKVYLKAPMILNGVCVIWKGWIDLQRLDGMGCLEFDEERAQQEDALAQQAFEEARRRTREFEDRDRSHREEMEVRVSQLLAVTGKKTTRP
#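 AlphaScreen binding: CBFb-His and RUNX1-biotin (30 nM each) preincubated 20 min, compound added for 15 min, then nickel and streptavidin beads for 90 min, all at room temperature. Disruption of the interaction by any mechanism counts as activity.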
# Gal4-VP16 FLuc: inhibits Gal4-VP16 luciferase reporter, ROR gamma counter-screen | Potency, µM (series often up to 53.6 µM), for the others: top-dose activity, negative = inhibition, most hits filed as inhibitors | Drosophila S2 Gal4-VP16 UAS-luciferase, luminescence, 20 h | 310,000 tested, 3.5% active;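 further: Gal4-VP16 expression switched on by copper sulfate through the metallothionein promoter; potency means the concentration at half of the fitted maximal effect; on the % scale 0 is the no-effect control and ±100 the full control effect; nearly all actives have a fitted effect of over 50% in size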
# CtBP-E1A inh: inhibitors of CtBP/E1A interaction. AID 651724. 340,000 tested, 0.49% active. AlphaScreen GST-E1A/His-CtBP binding, 1536-well; active compounds read low. activity change, % (test concentration not listed); in the data active means activity change below about -65%; inconclusive means mostly about -30% to -63%; further: on the % scale 0 is the no-effect control and ±100 the full control effect
#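 AlphaScreen with 125 nM GST-E1A and 125 nM His-CtBP (5X stocks) in Tris pH 8.0, 300 mM NaCl, BSA, Tween 20, TCEP. Compounds preincubated 2 h at 37 deg C, then glutathione donor/nickel acceptor beads added for 1 h at 37 deg C in dark.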
# RORg inh: blocks mouse ROR gamma transcriptional activity; P51450; Potency, µM (top dose mostly 53.6 µM), inactives show top-dose activity change, negative = inhibition, hits mostly inhibitors; 310,000 tested, 5.4% active; AID 2551; Drosophila S2 Gal4-RORgamma UAS-luciferase reporter, 20 h; further: potency means the concentration at half of the fitted maximal effect; on the % scale 0 is the no-effect control and ±100 the full control effect; nearly all actives have a fitted effect of over 60% in size
#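 Stably transfected Drosophila Schneider cells are the test system, with ROR gamma fused to Gal4 and luciferase under UAS control; luminescence is read after 20 hr of 700 uM copper sulfate induction at ambient temperature.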
# MBNL1-CUG inh: MBNL1-poly(CUG) RNA binding inhibition | 280,000 tested, 0.036% active | AID 2675 | Potency, µM (series often up to 57.5 µM), without a hit: at the highest dose activity change, negative = inhibition, actives largely listed as inhibitors | TR-FRET MBNL1-His/biotin-(CUG)12 binding, 665/545 ratio | Q9NR56; active means well fitted inhibition curve with a large enough effect in the signal ratio, with a control signal flat, not every such curve was filed as active; inconclusive means small, poorly fitted or top-dose-only effect, or effect the other way, or a change in a side signal; inactive means no such curve, though single readings can be large or run the other way; the % refers to the signal ratio; further: potency means the concentration at half of the fitted maximal effect; on the % scale 0 is the no-effect control and ±100 the full control effect
#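 Ratiometric TR-FRET (665 over 545 nm, excitation 340 nm) tracks disruption of MBNL1-His/biotin-(CUG)12 complex after 60 min at room temperature, with compounds at 92 nM to 58 uM final.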
# Active calls of the source: *; u = inconclusive; x = not tested or not shown. Unless noted, the call rests on the fitted dose curve; in most records, active means well fitted curve in the direction sought with a large enough effect; inconclusive means small, poorly fitted or top-dose-only effect, or another doubt; inactive means no such curve, though single readings can be large; an effect the other way counts as inactive or inconclusive.
SMILES,Six1-Eya2 blk,CBFb-RUNX1 inh,Gal4-VP16 FLuc,CtBP-E1A inh,RORg inh,MBNL1-CUG inh
COc1ccc(-c2noc(CCCC(=O)NC3CCCCC3)n2)cc1,-2,x,16µM*,1,79%,-4%
CCNC(=S)NCc1ccco1,3,10%,-3%,9,-15%,x
COCCN1C(=O)c2ccccc2C1c1nc2ccccc2[nH]1 (stereo unspecified),10,x,x,8,x,x
CC(=O)c1ccc(N2CCN(S(=O)(=O)c3ccc4c5c3CC(=O)N5CC(C)S4)CC2)cc1 (stereo unspecified),-12,x,-10%,x,6%,5%
N#Cc1ccccc1/C=N/Nc1nc(-c2ccccc2)c2cc(Cl)ccc2n1,-4,-1%,1%,0,-30%,8%
[O-][n+]1ccccc1SSc1cccc[n+]1[O-],x,x,0.89µM*,x,0.35µM*,x
C[C@H](CO)N1C[C@H](C)[C@H](CN(C)Cc2ccncc2)Oc2ccc(NC(=O)Nc3ccc(C(F)(F)F)cc3)cc2CC1=O,-8,x,x,-1,x,x
Oc1ccccc1C=NNC(=S)Nc1ccc(F)cc1,-76*,x,x,-92*,x,x
O=C(NC(=S)Nc1ccccn1)c1cc(-c2ccccc2)nc2ccccc12,-26,6%,0.71µM*,u,0.4µM*,-20%
Cc1ccc(S(=O)(=O)Nc2ccccc2C(=O)Nc2nc(-c3ccc(F)cc3)cs2)cc1,0,-9%,-8%,18,16%,-4%
CNC(=O)c1cc2c(=O)n3cc(C)ccc3nc2n(Cc2ccco2)c1=N,x,-1%,u,x,11µM*,u
CCOC(=O)c1sc(N/N=C/c2ccccc2)nc1C,-3,6%,u,2,u,u
CCOC(=O)c1ccc(NC(=O)c2nc[nH]c2C(=O)N[C@@H](CC(C)C)C(=O)OC(C)(C)C)cc1,-1,21%,6.3µM*,0,2.5µM*,-2%
Cc1cc(C)n(-c2nc(N(C)C)nc(N(C)C)n2)n1,3,6%,7.1µM*,-3,2.8µM*,u
Cc1cccc(/C=C2\CCC(=C3SCCCS3)C2=O)c1,-2,-19%,3.5µM*,-1,0.28µM*,20%
Cc1nn(-c2ccccc2)c(N)c1N=Nc1ccc2ccccc2c1,u,u,3%,u,1.1µM*,9%
COc1ccc(NC(=O)CN2C(=O)COc3ccc(S(=O)(=O)N4CCOCC4)cc32)cc1Cl,6,x,-5%,-92*,36%,-3%
CCOc1ccc(NC(=O)CSc2nc3cc(C(=O)NCC4CCCO4)ccc3c(=O)n2CC2CCCO2)cc1 (stereo unspecified),-2,x,x,2,x,x
Cc1ccc(-c2ccc(S(=O)(=O)Nc3cccnc3)cc2)cc1,20,x,u,11,30%,7%
O=C(NCCc1ccccn1)c1ccc(OC(F)F)cc1,1,3%,u,-7,u,-2%
Cc1ccccc1NC(=O)C(C)OC(=O)CNS(=O)(=O)c1ccc(C#N)cc1 (stereo unspecified),1,x,x,5,x,x
C=CCn1c(CCSCc2ccccc2)n[nH]c1=S,3,-1%,u,x,4µM*,-14%
COc1cccc(NC(=O)C(C)OC(=O)c2n[nH]c3ccccc23)c1 (stereo unspecified),0,x,x,x,x,x
O=C(NCCO)c1ccc2c3n(nc2c1)-c1ccccc1CO3,-5,11%,u,x,4.5µM*,u
Cc1cc(C(=O)N/N=C/c2cccs2)n[nH]1,-6,11%,3%,4,17%,4%
SMILES,Six1-Eya2 blk,CBFb-RUNX1 inh,Gal4-VP16 FLuc,CtBP-E1A inh,RORg inh,MBNL1-CUG inh
C=CCNc1nc2c(c(=O)n(C)c(=O)n2C)n1CC,0,-10%,-12%,1,-5%,-5%
C[C@H](NC(=O)C1CCN(S(=O)(=O)c2ccccc2)CC1)C(=O)NCc1cccnc1,0,x,x,-6,x,x
Cc1cc(C(=O)COC(=O)c2ccc[nH]c2=O)c(C)n1-c1ccccc1F,-2,3%,u,x,u,1%
COc1ccccc1-c1cn[nH]c1-c1ccc(OCc2ccccc2)cc1O,-5,-5%,u,-3,6.3µM*,3%
Cc1ncc(CO)c(/C=N/NC(=O)c2ccc(Br)cc2)c1O,x,u,u,x,11µM*,x
O=C(O)CCCn1cc(NC(=O)c2sc3ccccc3c2Cl)cn1,-3,x,5µM*,-7,14µM*,5%
C/C(=N\Nc1ccccn1)c1ccc(OC(F)F)cc1,-9,0%,u,4,14µM*,5%
Fc1ccc(/C=N/n2c(C3CCCCC3)n[nH]c2=S)cc1,-1,x,7.9µM*,0,3.5µM*,4%
COCCNC(=S)N/N=C(\C)c1ccc(OC)cc1,2,8%,1.3µM*,2,0.63µM*,-16%
COc1cc(NS(=O)(=O)c2ccc(NC(=O)c3cccnc3)cc2)ncn1,5,x,-1%,7,29%,-1%
CCOc1ccc(NC(=S)N(Cc2ccc(N(C)C)cc2)Cc2ccco2)cc1,u,u,32µM*,u,u,-19%
S=C(Nc1ccccc1)Nc1ccccc1-n1cccc1,-1,0%,16µM*,x,4.5µM*,39%
Cc1ccc(C2CC(c3cccs3)=NN2C(=O)CCl)cc1 (stereo unspecified),20,x,u,4,18µM*,15%
Cc1ccc(S(=O)(=O)Nc2cccc3cccnc23)cc1,-71*,13%,1.8µM*,u,1.1µM*,30%
Cc1ccc(-c2nc(CSCC(=O)Nc3cc(C)on3)c(C)o2)cc1,-6,11%,6.3µM*,4,u,-14%
CCOc1ccc(S(=O)(=O)N2CCN(C(=O)c3ccc(-n4cncn4)c([N+](=O)[O-])c3)CC2)cc1,-5,x,x,3,x,x
CN1CCC(N(C)C(=S)Nc2ccc(SC(F)F)cc2)CC1,-3,8%,1%,12,-6%,x
Cc1cc(C)c2sc(NC(=O)C3=COCCO3)nc2c1,5,x,5.6µM*,4,0.79µM*,-9%
CC1(C)NC(=O)N(CC(O)CN(c2ccccc2)S(=O)(=O)c2ccc([N+](=O)[O-])cc2)C1=O (stereo unspecified),2,x,x,-7,x,u
CC(C)c1cccc(-c2csc(C(C)(O)c3ccccc3)n2)c1 (stereo unspecified),10,x,x,14,x,x
O=C(NC(=S)Nc1ccc(N2CCOCC2)cc1)c1ccc(Cl)cc1,0,-8%,7.1µM*,4,4µM*,x

# Source: PubChem BioAssay (National Center for Advancing Translational Sciences (NCATS))
